# Source: PubChem
# Most compounds without a hit are left out; they make up all but 3.6% or so of the library.
# TSHR agonist: agonists of human thyroid stimulating hormone receptor | AID 926 | Potency, µM (titrated, usually from 57.1 µM), without a hit: at the highest dose activation, actives largely listed as activators | HEK293-CNG-TSHR cells (CNG channel as cAMP sensor), membrane potential dye, cAMP | P16473 | actives 0.48% (n = 73,000); active = well fitted activation curve with a large enough effect in the main read-out, with a control signal flat, not every such curve was filed as active; inconclusive = small, poorly fitted or top-dose-only effect, or a change in a side signal; inactive = no such curve, though single readings can be large or run the other way; % of control where 0% means no effect;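 also: the control signal comes from parental cells without the receptor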
# Target sequence (P16473 whole entry, looked up): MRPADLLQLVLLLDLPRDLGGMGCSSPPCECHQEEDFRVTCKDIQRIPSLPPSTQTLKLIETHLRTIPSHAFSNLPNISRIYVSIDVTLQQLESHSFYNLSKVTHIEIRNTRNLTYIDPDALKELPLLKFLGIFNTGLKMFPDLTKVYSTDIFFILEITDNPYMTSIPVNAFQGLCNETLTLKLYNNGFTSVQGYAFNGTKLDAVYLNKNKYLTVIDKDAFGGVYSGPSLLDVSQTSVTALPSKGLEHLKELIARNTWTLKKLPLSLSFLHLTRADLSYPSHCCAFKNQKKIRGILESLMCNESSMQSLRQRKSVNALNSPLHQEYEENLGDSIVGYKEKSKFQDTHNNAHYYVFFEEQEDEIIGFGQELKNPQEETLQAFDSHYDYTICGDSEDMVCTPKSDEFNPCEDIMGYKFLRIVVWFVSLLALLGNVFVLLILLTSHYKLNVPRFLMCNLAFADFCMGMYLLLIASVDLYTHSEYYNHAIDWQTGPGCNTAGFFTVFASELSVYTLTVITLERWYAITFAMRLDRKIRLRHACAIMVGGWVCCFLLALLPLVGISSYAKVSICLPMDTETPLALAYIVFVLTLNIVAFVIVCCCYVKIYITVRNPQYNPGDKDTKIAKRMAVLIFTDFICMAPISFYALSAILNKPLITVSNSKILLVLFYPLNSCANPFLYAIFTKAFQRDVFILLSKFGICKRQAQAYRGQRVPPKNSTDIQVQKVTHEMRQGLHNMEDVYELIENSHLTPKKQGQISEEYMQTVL
#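 HEK 293 cells stably expressing TSHR and a modified CNG channel, with CNG-only parental cells as counterscreen, were preloaded 60 min at room temperature with membrane potential dye containing 100 uM RO 20-1724. Compound exposure was 30 min, and depolarization was read as fluorescence at 590 nm.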
# ERK AVP block: blocks ERK signaling stimulated by vasopressin; AID 995; HEK293-V1b, vasopressin-stimulated pERK AlphaScreen; actives 0.99% (n = 72,000); Potency, µM (highest dose often 57.5 µM), for the others: at the top dose activity, negative = inhibition, hits mostly inhibitors; also: % is scaled to controls: 0 for no effect and ±100 for the full control effect; nearly all actives have a fitted effect of over 55% in size
#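 Phosphorylated ERK1/2 detected via AlphaScreen bead proximity in lysates of V1b-expressing HEK293 cells given 25 nM vasopressin for 5 min after 30 min compound exposure (37 °C). AC50 from Hill equation; basal DMSO 0%, vasopressin 100%.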
# CRE Fsk mod: CRE-bla signaling modulation under forskolin stimulation; CHO CRE-bla reporter (cAMP response element driving beta-lactamase), forskolin EC10, beta-lactamase ratio; Potency, µM (highest dose often 38.2 µM), without a hit: top-dose activity change, negative = inhibition, usual class: activators; actives 2.5% (n = 71,000); AID 662; active = well fitted activation curve with a large enough effect in the signal ratio, with a control signal flat, not every such curve was filed as active; inconclusive = small, poorly fitted or top-dose-only effect, or effect the other way, or a change in a side signal; the % refers to the signal ratio; also: % of control where 0% means no effect
#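 CRE-bla CHO cells stimulated with EC10 NKH 477 (water-soluble forskolin) and compound titrations, 3 h at 37C; beta-lactamase read with CCF4 after 2 h at room temperature. Activity from 460/530 nm emission ratio, AC50 values for positive or negative modulation.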
# HEK293 cAMP ctrl: parental HEK293 cAMP activation (counter-screen) | Potency, µM (highest dose often 57.1 µM), without a hit: at the highest dose activation, hits mostly activators | parental HEK293 CNG cAMP sensor, membrane potential fluorescence | AID 938 | actives 2.5% (n = 73,000); also: % of control where 0% means no effect; nearly all actives have a fitted effect of over 55% in size
#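 Counterscreen for endogenous-receptor signalling: CNG-channel HEK 293 cells report cAMP rise by membrane depolarization. After 60 min dye equilibration with 100 uM RO 20-1724, compounds incubated 30 min before bottom-read fluorescence at 590 nm.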
# IkB signaling: suppresses IkB signaling in ABC-DLBCL reporter cells. actives 0.04% (n = 110,000). Potency, µM (highest dose often 57.1 µM), for inactives: at the highest dose IkBa stabilization activation. ABC-DLBCL IkBa-CBG/CBR dual luciferase ratio, 4 h; response scale: scaled: untreated 0%, proteasome inhibitor 100%. AID 445; active = well fitted curve in the direction sought with a large enough effect in the signal ratio, not every such curve was filed as active; inconclusive = small, poorly fitted or top-dose-only effect, or a change in a side signal; the % refers to the signal ratio;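 also: the direction sought is a rising ratio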
#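 In this assay, an IκBα–CBG68 fusion accumulates when IKK-driven degradation is blocked; native CBR normalizes for cell number. OCI-Ly3 cells were treated 4 h with compound and doxycycline, then green and red light read after Chroma-Glo addition.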
# * = called active by the depositor; ? = inconclusive; . = no result shown; [ ] = another dose, or the depositor's remark. Unless noted, calls follow the shape of the dose curve; as a rule, active = well fitted curve in the direction sought with a large enough effect; inconclusive = small, poorly fitted or top-dose-only effect, or another doubt; inactive = no such curve, though single readings can be large; an effect the other way counts as inactive or inconclusive. Potency is read from the fitted curve at half-maximal effect.
SMILES,TSHR agonist,ERK AVP block,CRE Fsk mod,HEK293 cAMP ctrl,IkB signaling
O=C1c2ccccc2-c2ccc(NC(=O)[C@H]3CCCC[C@@H]3C(=O)O)cc21,-6%[11.4 µM],-10%[11.5 µM],?,2%[11.4 µM],-1%[11.4 µM]
CN(C)C(=O)c1ccc(-c2cc(-n3ccnc3)ncn2)cc1,11%,0%,1%,-9%,-2%[11.4 µM]
CCCc1ccc2c(N)c(C#N)sc2n1,6%,-25%,10µM*,-5%,-2%
COc1nnc(-c2ccc(N3CCOCC3)c(NC(=O)c3ccco3)c2)c2ccccc12,21%,-22%,2µM*,7%,0%
CCOC(=O)c1ccccc1Nc1cc(C)nc2nc(C)nn12,15%,-16%,13µM*,18%,-3%
CC(C)c1cc(Nc2cccc(O)c2)cc(C(C)C)c1O,11%,32µM*,?,-5%,?
Cn1c(C(=O)N2COCC2(C)C)cc2c(=O)n3ccccc3nc21,?,13%,10µM*,?,-2%
COC(=O)[C@@]1(Cc2ccc(F)cc2)[C@H]2c3cc(C(=O)N(C)C)n(Cc4ccc(OC)c(OC)c4)c3C[C@H]2CN1C(=O)c1ccccc1,?,7%,?,16µM*,.
Cc1cc(C)c2ccc(N)nc2c1O,?,19%,?,?,5µM*
CC(C)c1ccc(NC(=O)c2ccc(F)c(S(=O)(=O)N3CCCCCC3)c2)cc1,.,.,.,.,-1%
COc1ccc(-c2nn(-c3ccccc3)cc2C(=O)O)cc1,1%,.,-6%,4%,8%
Cc1cc2c(cc1S(=O)(=O)CCC(=O)NC1CCC(C)CC1)OCC(=O)N2 (stereo unspecified),.,.,.,.,1%
COC(=O)c1ccc(OCC2c3cc(OC)c(OC)cc3CCN2C(=O)C2CC2)cc1 (stereo unspecified),?,?,5µM*,?,?
CCCCCN=c1ccn(Cc2ccccc2)c2ccccc12,?,?,-9%,16µM*,?
CCCn1c(=NC(=O)c2ccncc2)c(C#N)cc2c(=O)n3cccc(C)c3nc21,-2%,-4%,1µM*,0%,2%
Cc1cccc(CNC(=O)C2CCN(S(=O)(=O)c3ccc4c(c3)CCCN4C(=O)C3CCC3)CC2)c1,.,.,.,.,2%
CC(C)(C)C(=O)NC1(C(F)(F)F)C(=O)Nc2c1c(=O)[nH]c(=O)n2-c1ccccc1 (stereo unspecified),.,.,.,.,0%
CCOc1cc(-c2noc(CCC(=O)Nc3cccnc3)n2)ccc1OC,2%,?,?,5%,0%
Cc1nc(NCc2ccco2)c2c3c(sc2n1)CCC3,?,?,?,16µM*,?
CCOC(=O)c1cc2sc(C)cc2n1CC(=O)N1CCc2ccccc21,?,12%,-6%,7.9µM*,-2%
CC(=O)c1c(C)nc2cc(Cl)ccc2c1N,5%,-27%,10µM*,15%,-2%
O=c1nc2n(c3cc(Cl)c(S(=O)(=O)N4CCOCC4)cc13)CCCCC2,-3%,-1%,-4%,8%,0%
COc1ccc(CCNC(=O)c2c[nH]c3ccccc3c2=O)cc1OC,-4%,-24%,10µM*,-22%,0%
O=C(NCCO)c1ccc(Cc2nc3ccccc3[nH]2)cc1,-6%,.,.,-5%,.
COc1cccc(-c2nccc(NCc3cccs3)n2)c1,?,-29%,-3%,?,2%[11.4 µM]
SMILES,TSHR agonist,ERK AVP block,CRE Fsk mod,HEK293 cAMP ctrl,IkB signaling
Cc1sc2nc(SCC(=O)N(CCO)CCO)n(C3CCCCC3)c(=O)c2c1C,20%,5%,13µM*,7%,4%
Cc1ccccc1-c1nc(NC2CC2)c2ccccc2n1,.,?,?,20%,1%[11.4 µM]
Cn1c2ccccc2c2cc(C(=O)OCC(=O)N3CC(=O)Nc4ccccc43)sc21,17%,-9%,1%,13%,?
COC(=O)[C@@]1(Cc2ccc(F)cc2)[C@H]2c3cc(C(=O)N(C)C)n(CCO)c3C[C@H]2CN1C(=O)c1ccccc1,-4%,-18%,-20%,11%,.
CCOC(=O)N1CCC(NC(=O)CSCc2nc(-c3sccc3C)oc2C)CC1,26%,-23%,18%,17%,1%
CC(=O)NCCNc1nc(-c2ccc(C(=O)N(C)C)cc2)nc2ccccc12,0%,-1%,?,-6%,1%[11.4 µM]
CCc1ccc(-n2nc(C)c3c(C)cc(=O)n(CC(=O)Nc4ccc(C)c(F)c4)c32)cc1,.,.,.,.,-3%
Cc1cc(-c2ccc(Cl)cc2)n2nc(N)nc2n1,-1%,?,13µM*,-3%,0%
CN1CCN(C(=O)c2cnn3c(C(F)(F)F)cc(-c4ccc5c(c4)OCO5)nc23)CC1,15%,-5%,0%,12%,-2%
Cc1cccc(C2=Nc3ccccc3N=C(c3cc(Cl)ccc3O)C2)c1,.,.,.,.,5%
COCCCn1c2nc3ccccc3nc2c2c(=O)n(Cc3ccc(Cl)cc3)cnc21,11%,2%,?,17%,-1%
O=C1CC(c2ccc(F)cc2)C2=C(CCCC2=O)N1 (stereo unspecified),-3%,20%,-2%,2%,0%
O=c1[nH]c(SCc2ccc(F)cc2)nc2c1cnn2-c1ccc(F)cc1,3%,.,4µM*,3%,1%
C=CCSc1nc2c(c(=O)n(C)c(=O)n2C)n1CC,8%,-16%,?,-4%,1%
Cc1occc1-c1nc(-c2ccccn2)no1,4%,-14%,9%,0%,6%
CN1CCN(C(=O)c2cc(-c3ccc(O)cc3)on2)CC1,9%,-9%,-8%,-2%,2%
COc1cccc(Cn2c(=O)c(C)nc3cnc(OC)nc32)c1,?,-1%,?,?,0%[11.4 µM]
C=CCn1cnc2c(c1=O)c1nc3ccccc3nc1n2-c1ccccc1,-1%,3%,26%,0%,1%
Cc1ccc(C(c2nnnn2C(C)(C)C)N2CCN(C3CCCC3)CC2)cc1 (stereo unspecified),?,-3%,0%,?,0%
Cc1sc2nc(C(C)C)nc(SCC(=O)NCc3ccco3)c2c1C,?,-29%,?,?,?
O=C1c2ccccc2C(=O)N1CCCSc1nc2ccccc2o1,?,?,?,4µM*,?
COC(=O)CNc1nc(-c2ccncc2)nc2ccccc12,.,-20%,13µM*,1%,0%
O=S(=O)(NCC1CCCO1)c1cccc(S(=O)(=O)N2CCCC2)c1 (stereo unspecified),-2%,7%,0%,-1%,-2%
CCOc1ccc(-n2c(SCC(=O)Nc3cc(C)on3)nc3c([nH]c4ccccc43)c2=O)cc1,11%,.,1.3µM*,3%,4%
CCOCCCNc1ncnc2c1[nH]c1ccccc12,?,40µM*,3%,?,?
N#C/C(=C\c1ccc(O)c(O)c1)C(=O)NCCCCc1ccccc1,-5%,40µM*,?,8%,?
Nc1nc2ccc(Oc3ccccc3)cc2s1,3%,-3%,16%,-8%,-1%
CCS(=O)(=O)NCC(c1ccco1)N1CCN(c2ccccc2)CC1 (stereo unspecified),.,.,.,.,-2%
